The record followed here is PubChem BioAssay (NCATS).

Active and inactive are the calls of the source. Where a call stands in place of a potency, no number is given. Calls come from the whole dose curve; as a rule, active = well fitted activation curve with a large enough effect; inconclusive = small, poorly fitted or top-dose-only effect; inactive = flat fitted curve, though single readings scatter.

The assay in a line: Confirmation and Secondary Assay for Modulators of Hemoglobin Beta Chain Splicing at IVS2 654 locus (AID 910).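 Note: HeLa cells stably carrying EGFP split by mutant beta-globin IVS2-654 intron.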 As to conditions: HeLa EGFP-654 splicing reporter, GFP fluorescence, 48 h; series mostly up to 38.3 µM. The text has this: NIH Chemical Genomics Center [NCGC] NIH Molecular Libraries Screening Centers Network [MLSCN] MLSCN Grant: 1 X01 MH080684-01 PI Name: Dr. Ryszard Kole NCGC Assay Overview: Modulation of Alternative Splicing as Therapy Abnormal splicing is associated with a number of diseases, including cancer and genetic diseases such as cystic fibrosis, muscular dystrophy and beta-thalassemia. Alteration of disease associated splicing patterns provides a promising target for treatment. […] Mutations in the second intron of the b-globin gene at positions 654 or 705 are clinically relevant and cause mis-splicing which results in an out of frame gene product. […] EGFP-654 HeLa Cells as screen system. HeLa cell lines were stably transfected with a construct in which the EGFP (enhanced green fluorescent protein) cDNA was interrupted by the second intron of the beta-globin gene (IVS2-654). The ISV2 intron contains mutations which cause mis-splicing of EGFP and premature termination of EGFP which results in a nonfluorescent protein product. […] Expression of the transgene was driven by the CMV promoter. We concluded that a low molecular weight compound, which restored correct splicing of intron 2 would also generate functional EGFP protein, resulting in a fluorescent signal. Thus, the HeLa cells that express the EGFP-654 construct can be used for high throughput screening of a chemical library.
NCGC Assay Protocol Summary: Confirmatory Screening. Freshly thawed HeLa EGFP-654 cells were seeded in 5 ul of optimem media (Invitrogen) containing 2 % fetal calf serum (Hyclone) and 1x penicillin/streptomycin (Invitrogen) at a concentration of 500 cells per well in 1536-well plates. Cells were incubated overnight at 37C in 5% CO2. The next day, cells were treated with DMSO, 500 nM antisense ISV2 654 PNA control oligo, or library compound and allowed to grow at 37C in 5% CO2 for 2 days. The PNA oligo blocked the mutation site in the intron and allowed proper (wild type) splicing to occur, resulting in full length EGFP expression and also allowed for optimization of the assay parameters. Plates were read in the Acumen Explorer (TTP Labtech) using 488 nm laser excitation and 500-520 nm emission PMT filter in a 1 x 8 uM capture mode. Fluorescnet objects ranging in size from 5 to 250 uM were measured and the total peak GFP intensity for each well was used for data analysis. Keywords: Thalassemia, beta-thalassemia, beta-globin, EGFP, ISV2 654, ISV2 705, SSO, PNA, antisense, splicing, MLSMR, MLSCN, NIH Roadmap, qHTS, NCGC
As to `CN(C)C(=O)c1ccc(-c2ccc3ncnc(NCc4cccnc4)c3c2)cc1`, the Potency entry is “inactive”. For `Cc1cnc(CNc2ncnc3ccc(-c4ccccc4CN(C)C)cc23)cn1`, the Potency result is “inactive”. Take `COc1ccc(CNc2cc(-c3ccccc3CN(C)C)ncn2)c(OC)c1`: the Potency entry was “inactive”. Consider `Clc1ccccc1-c1cc(NCc2cccnc2)ncn1`, for which the Potency result is “inactive”. With `COc1ccccc1-c1nc(NCCNC(C)=O)c2ccccc2n1`, the Potency entry was “inactive”.

Turning to `CN(C)Cc1ccccc1-c1cncnc1NC1CC1`, the Potency result was “inactive”. The value for `Cc1[nH]ccc2c1[nH]c1cc(=O)ccc12` was “inactive”; that for `COc1ccccc1CNc1ncncc1-c1ccccc1C` was “inactive”; that for `N#Cc1cccc(-c2cc(-n3ccnc3)ncn2)c1` was “inactive”. Turning to `O=c1cc(-c2ccc(O)cc2)oc2cc(O[C@H]3OC(CO)C(O)C(O)C3O)cc(O)c12` (stereo not given in full), the Potency entry is “inactive”.

As for `Cc1cccc(CNc2cc(-c3cccc(NS(C)(=O)=O)c3)ncn2)c1`, the Potency result is “inactive”. As for `COc1ccc2[nH]cc(CCNc3ncnc4ccc(-c5ccccc5CN(C)C)cc34)c2c1`, the Potency result was “inactive”. On to `CCCCCC/C=C\CCCCCCCc1cccc(O)c1C(=O)O`, for which the Potency result was “inactive”. Take `FC(F)(F)c1ccccc1-c1cncnc1Nc1ccccc1`: the Potency entry is “inactive”. On to `c1ccc2c(Nc3ccncc3)nc(-c3ccc4c(c3)OCO4)nc2c1`, for which the Potency result was “inactive”. Regarding `CN(C)C(=O)c1ccc(-c2cncnc2NCc2cccs2)cc1`, the Potency result is “inactive”.

Regarding `CN1C(CC(=O)c2ccccc2)CCCC1CC(O)c1ccccc1` (stereo not given), the Potency entry was “inactive”.

For `C[C@@](N)(Cc1ccc(O)c(O)c1)C(=O)O`, the Potency entry was “inactive”. Turning to `COc1ccc(CNc2nc(-c3ccoc3)nc3ccccc23)c(OC)c1`, the Potency entry is “inactive”.

Take `Cc1cccc(CNc2nc(-c3cccc(NS(C)(=O)=O)c3)nc3ccccc23)c1`: the Potency result is “inactive”.

Regarding `CN(Cc1ccco1)c1nc(-c2cccc(C#N)c2)nc2ccccc12`, the Potency result is “inactive”. With `Cc1ccccc1-c1nc(NCCN2CCOCC2)c2ccccc2n1`, the Potency result is “inactive”. Regarding `CC(C)=CCC/C(C)=C/CC/C(C)=C/CC/C(C)=C/CC/C(C)=C/CC/C(C)=C/CC/C(C)=C/CC/C(C)=C/CC/C(C)=C/CO`, the Potency entry is “inactive”. On to `COc1ccccc1CNc1ncnc2ccc(-c3c(C)noc3C)cc12`, for which the Potency result was “inactive”. On to `c1ccc2c(N3CCNCC3)nc(-c3ccoc3)nc2c1`, for which the Potency entry was “inactive”. Regarding `COc1cc(C/C=C/c2ccccc2)c(OC)cc1O`, the Potency entry is “inactive”.

For `CN(C)C(=O)c1ccc(-c2nc(NCc3cccs3)c3ccccc3n2)cc1`, the Potency entry is “inactive”. Take `Cc1cccc(CNc2nc(-c3ccoc3)nc3ccccc23)c1`: the Potency result was “inactive”. On to `CC(=O)Oc1ccccc1C(=O)Oc1ccccc1C(=O)O`, for which the Potency entry is “inactive”. In the case of `CN(C)c1ccc(-c2nc(N(C)C)c3ccccc3n2)cc1`, the Potency entry is “inactive”. Take `COc1cc(C)c(C(=O)Oc2cc(C)c(C(=O)O)c(O)c2C)c(OC)c1C`: the Potency entry is “inactive”. On to `COC(=O)c1c(C)cc(OC(=O)c2c(C)cc(O)c(C=O)c2O)c(C)c1O`, for which the Potency entry was “inactive”. Consider `Nc1ncnc2c1ncn2C1OC(CO)C(O)C1O` (stereo not given), for which the Potency entry was “inactive”.

Take `COc1ccc(-c2cc(=O)c3c(OC)c(OC)c(OC)c(OC)c3o2)cc1OC`: the Potency entry is “inactive”. Consider `O=c1ccc2cc(O)c(O)cc2o1`, for which the Potency entry is “inactive”. On to `Cc1cnc(CNc2ccnc(-c3ccc(N(C)C)cc3)n2)cn1`, for which the Potency result is “inactive”. `CN(C)Cc1ccccc1-c1cncnc1NCc1cccnc1`: the Potency entry is “inactive”. On to `O=c1c(O)c(-c2ccc(O)cc2)oc2ccccc12`, for which the Potency entry is “inactive”. With `COc1ccc2[nH]cc(CCNc3nc(-c4cccc(NS(C)(=O)=O)c4)nc4ccccc34)c2c1`, the Potency entry was “inactive”.

Consider `CS(=O)(=O)Nc1cccc(-c2nc(N3CCOCC3)c3ccccc3n2)c1`, for which the Potency result was “inactive”.
